# POLI inh: inhibitors of human DNA polymerase iota; Q9UNA4; Pol iota fluorescent replication assay, 10 min; Potency, µM (titrated, usually from 115 µM), for the others: at the top dose activity, negative = inhibition, usual class: inhibitors; 390,000 compounds, 1% hits; AID 588590; further: potency means the concentration at half of the fitted maximal effect
# Target sequence (Q9UNA4 whole entry, looked up): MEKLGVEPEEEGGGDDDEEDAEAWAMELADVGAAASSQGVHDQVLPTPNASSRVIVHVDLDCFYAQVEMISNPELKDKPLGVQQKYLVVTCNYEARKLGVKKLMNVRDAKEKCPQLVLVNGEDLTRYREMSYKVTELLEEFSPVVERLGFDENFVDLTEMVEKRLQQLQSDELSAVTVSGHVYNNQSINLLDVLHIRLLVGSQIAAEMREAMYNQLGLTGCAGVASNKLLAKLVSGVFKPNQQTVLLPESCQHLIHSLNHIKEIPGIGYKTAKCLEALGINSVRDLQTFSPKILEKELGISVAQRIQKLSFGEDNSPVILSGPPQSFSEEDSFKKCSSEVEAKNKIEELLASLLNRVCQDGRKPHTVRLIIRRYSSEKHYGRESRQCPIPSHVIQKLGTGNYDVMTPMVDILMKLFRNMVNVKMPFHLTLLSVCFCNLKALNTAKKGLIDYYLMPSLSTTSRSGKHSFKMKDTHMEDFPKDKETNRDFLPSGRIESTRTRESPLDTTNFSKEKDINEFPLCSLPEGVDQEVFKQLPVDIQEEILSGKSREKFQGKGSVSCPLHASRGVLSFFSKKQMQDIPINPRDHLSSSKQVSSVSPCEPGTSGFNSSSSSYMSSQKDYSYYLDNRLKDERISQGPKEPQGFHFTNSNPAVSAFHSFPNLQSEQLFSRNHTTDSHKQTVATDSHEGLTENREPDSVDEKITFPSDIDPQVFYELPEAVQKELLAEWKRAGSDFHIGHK
#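 Fluorescent replication assay read twice, at 0 min and 10 min after adding 50 nM (final) substrate. Enzyme (10 nM) and compounds were first incubated 15 min at room temperature; enzyme-free buffer wells were negative controls.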
# L3MBTL1 block: inhibitors of human L3MBTL1. AlphaScreen L3MBTL1–H3K9me1 peptide binding. Potency, µM (titrated, usually from 57.1 µM), for inactives: at the highest dose activity, negative = inhibition, actives largely listed as inhibitors. 230,000 compounds, 0.66% hits. AID 485360; further: potency means the concentration at half of the fitted maximal effect; on the % scale 0 is the no-effect control and ±100 the full control effect; nearly all actives have a fitted effect of over 60% in size
#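 Displacement of a biotinylated histone H3(1-15) peptide monomethylated at Lys9 (75 nM) from L3MBTL1 (50 nM) was measured by AlphaScreen after a 30 min room-temperature compound incubation; cefsulodin titration served as intraplate control.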
# Pol kappa inh-1: inhibitors of human DNA polymerase kappa; Q9UBT6; purified Pol kappa, fluorescent DNA synthesis assay, 10 min; Potency, µM (highest dose often 107 µM), inactives show at the highest dose activity, negative = inhibition, usual class: inhibitors; 400,000 compounds, 0.53% hits; AID 588579; further: potency means the concentration at half of the fitted maximal effect; on the % scale 0 is the no-effect control and ±100 the full control effect
#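 Here, compound and 10 nM enzyme are combined for 15 min at room temperature; adding 50 nM substrate (final) starts DNA synthesis, tracked by fluorescence at 0 and 10 min against buffer-only wells.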
# Pol eta inh-1: DNA polymerase eta (human) inhibition; Q9Y253; recombinant Pol eta, fluorescent DNA replication assay; Potency, µM (titrated, usually from 114 µM), without a hit: at the top dose activity change, negative = inhibition, usual class: inhibitors; 390,000 compounds, 1.2% hits; AID 588591; further: potency means the concentration at half of the fitted maximal effect; on the % scale 0 is the no-effect control and ±100 the full control effect
#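 Pol eta at 10 nM preincubated with compounds 15 min at room temperature; reaction started with fluorescent substrate (50 nM final) and read kinetically at 0 and 10 min.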
# APEX1 inh: APE1 (human) endonuclease inhibition | Potency, µM (top dose mostly 65.8 µM), without a hit: at the highest dose activity change, negative = inhibition, most hits filed as inhibitors | 350,000 compounds, 0.35% hits | P27695 | AID 2517 | recombinant APE1, TAMRA/BHQ-2 abasic DNA cleavage fluorescence;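 further: potency means the concentration at half of the fitted maximal effect; plate controls were vehicle for no effect and reference inhibitor for full effect; nearly all actives have a fitted effect of over 55% in size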
#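 APE1 at 0.75 nM preincubated 15 min at room temperature with compound. Reaction then started with 50 nM double-stranded THF-abasic substrate labelled with TAMRA/BHQ-2, and 525/598 nm fluorescence read kinetically. Activity taken as third-minus-first read difference, normalized to DMSO and NSC13755 controls.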
# POLB inh: DNA polymerase beta (human) inhibition; P06746; Pol beta primer extension/strand displacement, fluorescence kinetic; Potency, µM (series often up to 114 µM), inactives show top-dose activity change, negative = inhibition, most hits filed as inhibitors; 340,000 compounds, 1.3% hits; AID 485314; further: potency means the concentration at half of the fitted maximal effect; on the % scale 0 is the no-effect control and ±100 the full control effect
#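 Curves were derived by four-parameter Hill fits of normalized qHTS data. The kinetic fluorescent primer-extension read was taken at 0 and 10 min after 50 nM substrate, following a 15 min room-temperature preincubation of 10 nM enzyme with compounds.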
# GALK confirm: galactokinase (human) inhibition, confirmation; Potency, µM (titrated, usually from 115 µM), for inactives: top-dose activity, negative = inhibition, most hits filed as inhibitors; purified GALK, Kinase-Glo ATP depletion luminescence; AID 2015; 150 compounds, 70% hits; shares compounds with Pol eta inh-1
# GALK redox cs: generates H2O2 by redox cycling, flagging GALK artifacts; Potency, µM (doses to about 115 µM), for inactives: top-dose activity change, negative = H2O2 signal, hits mostly inhibitors; 150 compounds, 40% hits; Phenol red-HRP H2O2 redox cycling, absorbance 600 nm; shares compounds with Pol eta inh-1; AID 2035
# HEK293 viability: reduces HEK-293 cell viability in GALK counter-screen. shares compounds with Pol eta inh-1. HEK-293 viability, ATP luminescence (CellTiter-Glo), 24/48 h. Potency, µM (doses to about 46.1 µM), without a hit: at the top dose activity change, negative = cytotoxicity, hits mostly inhibitors. 170 compounds, 10% hits; further: potency means the concentration at half of the fitted maximal effect; on the % scale 0 is the no-effect control and ±100 the full control effect
# Pol kappa inh-2: confirmation of human DNA polymerase kappa inhibitors; 920 compounds, 76% hits; shares compounds with Pol eta inh-1; purified Pol-kappa, fluorescent strand-displacement substrate; Potency, µM, most hits filed as inhibitors; further: potency means the concentration at half of the fitted maximal effect
# Pol eta inh-2: Pol eta (human) inhibition, cherry-pick confirmation. Potency, µM, usual class: inhibitors. Pol eta primer extension, TAMRA/BHQ fluorescence, 10 min. shares compounds with Pol eta inh-1. 2,600 compounds, 64% hits; further: potency means the concentration at half of the fitted maximal effect
# Starred values were filed as active, the others as inactive; ? = inconclusive; · = not tested or not shown; [ ] = remark or other dose. This is a sample that favours compounds with a hit; in the whole collection about 2.5% have one here. The call rests on the fitted dose curve; in most records, active means well fitted curve in the direction sought with a large enough effect; inconclusive means small, poorly fitted or top-dose-only effect, or another doubt; inactive means no such curve, though single readings can be large; an effect the other way counts as inactive or inconclusive.
SMILES,POLI inh,L3MBTL1 block,Pol kappa inh-1,Pol eta inh-1,APEX1 inh,POLB inh,Pol eta inh-2,others
COc1c(O)cc2oc3cc(O)c(CC=C(C)C)c(O)c3c(=O)c2c1CC=C(C)C,·,·,?,·,-6%,·,·,
O=C(CCCl)Nc1cccc2cccnc12,?,·,-1%,·,·,·,·,
C=CCN1C(=O)/C(=C/C=C2/N(CC)c3ccc(S(=O)(=O)N(C)C)cc3N2CC)SC1=S,?,-12%,-18%,45µM*,?,4.5µM*,38*,
C/C(=C1/C=Nc2ccccc21)c1ccc(N(C)C)cc1,3%,·,-8%,·,·,·,·,
CCOc1ccccc1CNC(=O)c1cc2cc(S(=O)(=O)N3CCCCC3)ccc2n1C,20%,·,-13%[60.1 µM],-12%,·,5%,·,
Cc1cc(C(=O)Nc2ccc(S(=O)(=O)Nc3onc(C)c3C)cc2)c(C)o1,?,·,?,-16%,19%,7%,·,
O=C(NCc1ccco1)c1cc(S(=O)(=O)N2CCOCC2)ccc1Br,-5%,·,-3%,-1%,18%,-2%,·,
COc1ccc(C2=CC(=O)CCC2)cc1,-1%,·,7%,-8%,·,·,·,
O=C1N=C(N2CCOCC2)SC1=Cc1ccco1,-21%,·,-19%,-17%,·,·,·,
Cc1ccc(C)c(NC(=O)Cn2cnc3c(oc4ccccc43)c2=O)c1,29%,1%,-3%,?,2%,35%,·,Pol kappa inh-2=67*
CCOc1ccc(C(Nc2cccnc2)c2cc(Cl)c3cccnc3c2O)cc1 (stereo not drawn),48%,?,-9%,?,20%,6%,·,
COc1cc(-c2cc(OC)c3c(C)oc(C)c3c(=O)c2)ccc1OC(=O)c1ccccc1Cl,22%,·,0%,-22%,·,1%,·,
Cc1ccc(NC(=O)C(C)OC(=O)c2cc(=O)[nH]c3ccccc23)cc1S(=O)(=O)N1CCOCC1 (stereo not drawn),25µM*,·,89µM*,18µM*,·,·,?,
Cc1c(C(=O)Nc2cccc(F)c2)oc2c1-c1nn(Cc3c(F)cccc3Cl)cc1CC2,21%,·,4%,89µM*,·,1%,·,Pol kappa inh-2=47*
O=[N+]([O-])c1cccc(N/N=C/c2cc([N+](=O)[O-])ccc2O)c1,?,-9%,-27%,3%,3%,?,·,
COc1ccccc1CNC(=O)C1CCCN(c2nc3ccccc3n3cccc23)C1 (stereo not drawn),13%,·,-2%,-14%,·,11%,·,
CCc1ccccc1Nc1nn2c(=O)c3ccc(C(=O)NCc4ccc(C)cc4)cc3nc2s1,10%,·,-1%,-13%,·,-2%,·,
O=c1c(C(c2c(O)nc3n(c2=O)CCS3)c2cccc3ccccc23)c(O)nc2n1CCS2,?,-5%,40µM*,22µM*,0%,?,?,
CCCN1CCC(Oc2cccc(C(=O)NCCc3ccccc3)c2)CC1,4%,·,-17%,-10%,5%,9%,·,
CCOc1cc(N2CCOCC2)c(OCC)cc1NC(=O)COC(=O)c1c(CC)noc1C,11%,-7%,-17%,1%,33%,·,·,
COc1cc(NC(=O)c2nnn(CC(=O)Nc3cc(C)ccc3C)c2N)cc(OC)c1,7%,·,-12%,-19%,·,2%,·,
O=C(O)c1ccccc1NCc1cccnc1,5%,·,-11%,2%,·,·,·,
S=C1Cc2ccccc2N1,10µM*,-10%,-23%,25µM*,-4%,1%,·,GALK confirm=27µM*;GALK redox cs=7.5µM*;HEK293 viability=0%
COC(=O)C1=C(C)N(Cc2ccc(OC)cc2)C(=O)C1,?,1%,-3%,3%,-2%,6%,·,
O=C(C[n+]1ccc(C(=O)N/N=C/c2ccc(Br)cc2)cc1)c1ccccc1,16%,·,1%,?,?,-1%,·,
SMILES,POLI inh,L3MBTL1 block,Pol kappa inh-1,Pol eta inh-1,APEX1 inh,POLB inh,Pol eta inh-2,others
CC(C)c1nc(Nc2nc3ccccc3o2)nc2c1CCCC2,·,·,·,·,·,·,·,HEK293 viability=-29%
COc1ccccc1NS(=O)(=O)c1cc(N)ccc1N1CCOCC1,48%,-4%,-3%,-18%,41%,·,·,
COc1cccc(-c2coc3c(C)c4oc(=O)c(CCC(=O)O)c(C)c4cc23)c1,?,·,-38%,50µM*,-9%,?,48*,
O=C(CCN1C(=O)/C(=C/c2cccs2)SC1=S)Nc1ccc(O)cc1,-6%,·,1%,-18%,30%,21%,·,
Cn1c(SCc2ccc(Cl)cc2)nnc1-c1ccc2nonc2c1,-7%,10%,-21%,-11%,0%,25%,·,
CCCn1c(SCC(O)c2ccccc2)nc2ccccc21 (stereo not drawn),-2%,·,-4%,-16%,·,-3%,·,
COc1ccc(C2=Nn3c(nnc3-c3ccccc3OC)SC2)cc1OCC1CC1,-16%,-6%,40µM*,-9%,-16%,·,·,Pol kappa inh-2=0.67*
